# The sample as a whole holds a higher share of hits than the screen did.
# IL1B secr inh – inhibitors of inflammasome signaling (IL-1 beta secretion); AID 743279; THP-1 LPS/ATP IL-1B secretion, AlphaLISA, 16 h; stronger effect = lower value; 360,000 tested, 4.7% active; activity change, % at 57.5 µM; in the data active = activity change below about -50%; inconclusive = mostly about -30% to -49%
#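 Secreted IL-1B measured by AlphaLISA bead assay after 16 h compound exposure of THP-1 cells; compounds (final up to 57.5 uM) added 1 h before LPS (250 ng/mL) and ATP (1.25 mM) stimulation; lower signal means less secretion.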
# 12-LOX inh – ALOX12 (human) lipoxygenase inhibition; purified 12hLO, xylenol orange hydroperoxide absorbance; Potency, µM (series often up to 108 µM), for the others: at the top dose activity change, negative = inhibition, hits mostly inhibitors; 580,000 tested, 1.1% active; note: potency is the fitted concentration of half-maximal effect
# Target sequence (P18054 whole entry, looked up): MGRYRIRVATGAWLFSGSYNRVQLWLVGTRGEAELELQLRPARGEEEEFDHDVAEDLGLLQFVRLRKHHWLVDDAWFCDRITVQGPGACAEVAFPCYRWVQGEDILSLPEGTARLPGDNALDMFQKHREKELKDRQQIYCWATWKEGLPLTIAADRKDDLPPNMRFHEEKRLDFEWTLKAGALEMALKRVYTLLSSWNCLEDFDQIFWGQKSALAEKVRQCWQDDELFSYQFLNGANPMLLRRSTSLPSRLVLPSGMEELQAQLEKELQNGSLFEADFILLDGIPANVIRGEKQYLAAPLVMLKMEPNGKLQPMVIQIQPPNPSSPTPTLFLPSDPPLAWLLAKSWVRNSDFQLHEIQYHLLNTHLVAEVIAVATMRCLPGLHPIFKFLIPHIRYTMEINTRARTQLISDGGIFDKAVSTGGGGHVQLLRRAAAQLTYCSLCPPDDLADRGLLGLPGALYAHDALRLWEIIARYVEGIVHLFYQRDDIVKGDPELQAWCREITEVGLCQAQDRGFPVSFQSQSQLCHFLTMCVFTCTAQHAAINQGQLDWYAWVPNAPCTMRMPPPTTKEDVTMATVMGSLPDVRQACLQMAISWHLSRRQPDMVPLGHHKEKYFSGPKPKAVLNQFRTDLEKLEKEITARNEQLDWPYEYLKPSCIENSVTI
#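 Hydroperoxide product was detected by ferrous iron/xylenol orange as the 573 to 405 nm absorbance ratio. Arachidonic acid at 40 uM (final) was turned over for 30 min at room temperature by 150 nM human 12hLO, pH 7.0 Hepes buffer, after 15 min compound preincubation.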
# HT1080 IDH1KD tx – kills HT-1080 cells with IDH1 knockdown | HT-1080 IDH1 knockdown viability, ATP luminescence, 48 h | Potency, µM (top dose mostly 46.1 µM), for the others: at the highest dose activity, negative = toxicity, usual class: cytotoxic | AID 686971 | 360,000 tested, 2% active;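 note: potency is the fitted concentration of half-maximal effect; 0% = DMSO wells and -100% = cell-free medium wells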
#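 CellTiter-Glo luminescence after 48 h compound exposure at 37 degrees C of IDH1-knockdown HT-1080 cells in 5% FBS RPMI. %Activity scaled between DMSO wells and cell-free media wells, with curves fitted and assigned curve classes.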
# HT1080NT lethal – kills 2HG-producing HT-1080-NT fibrosarcoma cells; HT-1080-NT fibrosarcoma viability, CellTiter-Glo ATP luminescence, 48 h; Potency, µM (top dose mostly 46.1 µM), without a hit: top-dose activity, negative = less viability, usual class: cytotoxic; 360,000 tested, 1.6% active; AID 686970;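 note: NT is the 2HG producing partner of a matched IDH1 knockdown line; potency is the fitted concentration of half-maximal effect; 0% = DMSO-treated cells and -100% = media-only wells without cells; nearly all actives have a fitted effect of over 55% in size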
#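 Fibrosarcoma NT cells, 750 per well in 5% FBS RPMI, were exposed to compound for 48 hours. Viability: CellTiter-Glo luminescence.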
# DT40 TDP1 CPT – DT40-hTDP1 cell growth loss with CPT; chicken DT40 Tdp1-/-;hTDP1 cells + 20 nM CPT, ATP luminescence, 48 h; Potency, µM (highest dose often 46.2 µM), inactives show at the highest dose activity change, negative = growth inhibition, hits mostly inhibitors; 420,000 tested, 12% active; note: potency is the fitted concentration of half-maximal effect; nearly all actives have a fitted effect of over 55% in size
#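 Chicken DT40 Tdp1-/- cells complemented with human TDP1, 400 cells/well, exposed to compounds plus 20 nM camptothecin for at least 48 h at 37 C; viability read as ATP content by CellTiter-Glo luminescence.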
# DT40 TDP1 no CPT – qHTS for Inhibitors of human tyrosyl-DNA phosphodiesterase 1 (TDP1): qHTS in cells in absence of CPT; DT40 Tdp1-/- hTDP1 cells, no CPT, ATP luminescence, 48 h; 420,000 tested, 15% active; Potency, µM (titrated, usually from 46.2 µM), without a hit: at the top dose activity change, negative = growth inhibition, most hits filed as inhibitors; note: potency is the fitted concentration of half-maximal effect; nearly all actives have a fitted effect of over 55% in size
#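 Cells were dispensed at 400 per well, compounds added by pin tool, plates incubated ≥48 hr at 37 °C, then CellTiter-Glo added for 30 min at room temperature before luminescence reading. Line: DT40 Tdp1-/- complemented with hTDP1; camptothecin omitted.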
# * hit, by the source's call; ? = inconclusive; · = no result given; [ ] = another dose, or the depositor's remark. Unless noted, calls come from the whole dose curve; as a rule, active = well fitted curve in the direction sought with a large enough effect; inconclusive = small, poorly fitted or top-dose-only effect, or another doubt; inactive = no such curve, though single readings can be large; an effect the other way counts as inactive or inconclusive. Unless noted, % is set by controls: 0 for no effect and ±100 for the full control effect.
SMILES,IL1B secr inh,12-LOX inh,HT1080 IDH1KD tx,HT1080NT lethal,DT40 TDP1 CPT,DT40 TDP1 no CPT
O=C(NCCCN1CCN(c2ccc(F)cc2)CC1)C1COc2ccccc2C1 (stereo not drawn),·,-20%,·,·,23µM*,?
CCOc1ccc(-n2c(SC(C)C)nc3c(c2=O)SCC3)cc1,-2,0%,-21%,-16%,?,16µM*
COCCCNc1ccn2nc(-c3ccc(Cl)cc3)cc2n1,52,-28%,-9%,22%,?,?
O=C(Nc1ccccc1NC(=O)c1c(F)c(F)c(F)c(F)c1F)c1c(F)c(F)c(F)c(F)c1F,-108*,0%,?,?,-7%,-23%
Cc1nn(Cc2ccccc2)c(C)c1NC(=O)c1cc(-c2ccco2)on1,6,-2%,1%,0%,?,?
CCOc1ccc(NCc2cccn2-c2nnc(N3CCC(C(=O)NC(C)C)CC3)s2)cc1,·,7%,·,·,·,·
Cc1ccc(NC(=O)CCc2ncc(-c3ccccc3F)o2)c(C)c1,·,32%,·,·,·,·
Cc1ccc(OCCN(C)C(=O)c2cnc3ccccc3n2)cc1,·,-6%,·,·,·,·
Cc1ccc(S(=O)(=O)N(C)C)cc1NC(=O)C(C)NC(C)c1cccs1 (stereo not drawn),51,11%,-4%,-1%,?,-24%
COc1ccc(OC)c(C2=Nn3c(nnc3-c3cc(OC)c(OC)c(OC)c3)SC2)c1,0,-21%,?,?,21µM*,16µM*
CC(C)(C)c1ccc(C(=O)Nc2nc3nc(-c4ccccc4)cc(=O)n3[nH]2)cc1,·,4%,·,·,-10%,-2%
COc1cc2c(cc1OC)C(C(=O)O)C(c1ccc3c(c1)OCO3)N(C)C2=O (stereo not drawn),·,-9%,·,·,·,·
CC(=O)N1c2ccc(S(=O)(=O)NCC3CCC(C(=O)Nc4ccc(F)cc4)CC3)cc2CC1C (stereo not drawn),·,?,·,·,16µM*,16µM*
c1cc2ccc3ccc(CN4CCOCC4)c4ccc(c1)c2c34,-77*,-20%,-18%,-2%,?,?
CCNc1cc(N2CCN(C3CCCCC3)CC2)c2noc3c2c1C(=O)c1ccccc1-3,·,3%,·,·,?,?
COC(=O)C(c1ccccc1)(c1cn(Cc2ccccc2)c2ccccc12)C(Nc1ccccc1)c1ccccc1 (stereo not drawn),·,0%,·,·,·,·
Cc1ccccc1-c1nc(S(=O)(=O)c2ccc(Cl)cc2)c(NCCN2CCOCC2)o1,-52*,-22%,?,-3%,?,?
c1ccc(CNCCCNCCCCNCCCNCc2ccccc2)cc1,-110*,-15%,5.2µM*,?,?,21µM*
CC(C)OC(=O)Cn1nc(C(c2ccccc2)c2ccccc2)oc1=O,10,15%,1%,7%,-13%,?
CCN1C(=O)C(Cc2nc3ccccc3c(=O)n2C)c2ccccc21 (stereo not drawn),0,0%,-12%,-12%,?,15µM*
CC1CCC2(CC1)NC(=O)N(CC(=O)Nc1ccc(Br)cc1)C2=O (stereo not drawn),·,-14%,·,·,·,·
CCOC(=O)C1=C(C)N=C2SC(C(=O)OC)=CC(=O)N2C1c1cccc(OC)c1 (stereo not drawn),0,-5%,-2%,-4%,?,?
CCc1ccc(C(=O)/C=C/c2cnn(C)c2C)s1,?,-26%,-2%,0%,?,-23%
COc1ccc(-c2noc(CC3CCN(C(=O)c4ccc(C)nc4)CC3)n2)cc1,·,68%,·,·,·,·
Cc1ccc2cc(CNC(C)c3cccc4ccccc34)c(N3CCC(O)CC3)nc2c1 (stereo not drawn),·,4%,·,·,15%[9.04 µM],-18%
SMILES,IL1B secr inh,12-LOX inh,HT1080 IDH1KD tx,HT1080NT lethal,DT40 TDP1 CPT,DT40 TDP1 no CPT
Cc1cccc(C)c1NC(=O)CCSc1nc(-c2ccc3c(c2)OCO3)cc(C(F)(F)F)n1,·,-20%,·,·,·,·
Cc1[nH]c(SCC(=O)NCCc2ccccc2F)nc1Cc1ccccc1,·,-2%,·,·,·,·
Cc1ccc(CN2CC(=O)N3[C@H]4c5cc(C)ccc5OC[C@@H]4[C@H](c4ccccc4)[C@]3(C)C2=O)cc1,-26,-52%,-17%,-18%,?,?
O=C(N/N=C/c1ccccn1)c1ccccc1,73,-2%,-23%,-3%,?,18µM*
Cc1c(C(=O)Nc2ccc3c(c2)OCCO3)sc2nc(-c3ccccc3)cn12,-92*,-5%,?,?,8.2µM*,5.8µM*
O=C(COc1ccc2c(=O)c(-c3ccc(Cl)cc3)coc2c1)N1CCN(c2ncccn2)CC1,·,-8%,·,·,·,·
O=C(Nc1ccccc1Sc1ccccc1)c1cnn2c1NC(=C1CC1)C=C2C(F)(F)F,·,·,4%,0%,?,?
Cc1cc(CN2CCn3c(nnc3-c3ccc(Cl)cc3)C2)no1,·,4%[6.33 µM],·,·,·,·
COc1cccc(NS(=O)(=O)c2ccc3c(c2)CCCN3C(=O)C2CCC2)c1,·,?,·,·,23µM*,?
Cc1c(C)n(Cc2ccccc2)c2ccc(C(=O)NCc3ccc(OC(C)C)cc3)cc12,·,-21%,·,·,16µM*,12µM*
O=C(CN1CC(=O)Oc2ccccc21)OCC(=O)c1ccc(Br)cc1,68,0%,-1%,-2%,21µM*,?
CC1=C(C(=O)OCCOC(C)C)C(c2cc3c(cc2Br)OCO3)CC(=O)N1 (stereo not drawn),27,-2%,6%,3%,16µM*,?
Nc1nonc1-n1nnc(C(=O)N/N=C/c2cccnc2)c1CSc1ccc(Cl)cc1,1,-6%,-24%,-1%,23µM*,?
CCOC(=O)c1cc2c(=O)n3ccccc3nc2n(Cc2ccco2)c1=NC(=O)c1ccc(OC)cc1,2,20%,-12%,-2%,6.5µM*,5.2µM*
CCCCCCCCCCCCCCC(C(=O)O)C(O)(CC(=O)OC)C(=O)O (stereo not drawn),·,·,·,·,10µM*,8.2µM*
Cc1noc(C)c1COc1ccc(C(=O)OCC(=O)NCc2ccccc2Cl)cc1,-8,0%,-29%,-28%,?,29µM*
CCCCCN1CC(=O)N2[C@@H](Cc3c([nH]c4ccccc34)C2(C)C)C1=O,35,2%,-6%,-3%,?,?
CCOC(=O)C1CCN(C(=O)COc2ccc(Br)cc2Br)CC1,-66*,-7%,-3%,-27%,-19%,-6%
Cc1cc(-c2ccc(C)c(S(=O)(=O)N(C(C)C)C3CCCCC3)c2)on1,·,?,·,·,21µM*,?

# From PubChem BioAssay
